Our source for the NP40-soluble protein abundance values is the supplement of paper PMC6411743.

The target of the assay is T1, UniProt P35613|P35613-2.
T1 sequence (whole entry): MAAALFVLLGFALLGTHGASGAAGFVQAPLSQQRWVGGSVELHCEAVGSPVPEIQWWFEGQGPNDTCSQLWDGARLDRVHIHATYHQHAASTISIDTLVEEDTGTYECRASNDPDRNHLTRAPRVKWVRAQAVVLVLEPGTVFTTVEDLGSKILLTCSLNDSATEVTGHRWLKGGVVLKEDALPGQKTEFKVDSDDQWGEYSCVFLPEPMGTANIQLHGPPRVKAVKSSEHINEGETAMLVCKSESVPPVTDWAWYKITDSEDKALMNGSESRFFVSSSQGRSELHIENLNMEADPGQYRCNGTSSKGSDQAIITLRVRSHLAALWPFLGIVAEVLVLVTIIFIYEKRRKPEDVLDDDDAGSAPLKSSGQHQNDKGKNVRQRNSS
The experiment in a line: NP40-soluble protein abundance relative to vehicle (solubility fold change) (ratio); higher = more soluble protein in presence of GTP. The protocol:
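Solubility proteome profiling in Jurkat crude lysate. Lysate was treated with Mg-GTP (0.1-10 mM) for 10 min at room temperature and 3 min at 37 °C, then solubilised with 0.8% NP40 and benzonase, followed by ultracentrifugation. Proteins were quantified by TMT10 LC-MS/MS; the value is the NP40-soluble abundance relative to the NP40-processed vehicle, from 3 independent experiments.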

The structures appear in SMILES notation. ± gives the standard deviation of the averaged measurements. Of roughly 5,400 targets only a part is listed; those with the largest changes were picked by preference.

Turning to `Nc1nc2c(ncn2[C@@H]2O[C@H](COP(=O)(O)OP(=O)(O)OP(=O)(O)O)[C@@H](O)[C@H]2O)c(=O)[nH]1` [guanosine triphosphate], the NP40-soluble protein abundance by setting is: (concentration: 0.1mM) 0.873 ± 0.045; (concentration: 0.5mM) 0.877 ± 0.074; (concentration: 1mM) 0.91 ± 0.042; (concentration: 2mM) 0.881 ± 0.081; (concentration: 4mM) 0.878 ± 0.062; (concentration: 6mM) 0.91 ± 0.087. Moreover, the NP40-soluble protein abundance is 0.872 ± 0.099 (concentration: 8mM) and 0.881 ± 0.065 (concentration: 10mM).
